Records with an inconclusive call do not appear. Calls of active or inactive are those of the source. Calls come from the whole dose curve; as a rule, active = well fitted curve in the direction sought with a large enough effect; inconclusive = small, poorly fitted or top-dose-only effect, or another doubt; inactive = no such curve, though single readings can be large; an effect the other way counts as inactive or inconclusive.
Assays:
[1] = 10-beta competent E. coli microbial cell viability qHTS against the NCATS CANVASS Library (AID 1347376); conditions: E. coli 10-beta viability, BacTiter-Glo ATP luminescence, overnight; series mostly up to 15.4 µM
Outline: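 Cytotoxicity toward competent E. coli is scored from cellular ATP content via BacTiter-Glo luminescence following overnight compound exposure at 37C, 5% CO2.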

[2] = DH5-alpha competent E. coli microbial cell viability qHTS against the NCATS CANVASS Library (AID 1347377); conditions: BacTiter-Glo ATP luminescence, overnight; series mostly up to 15.4 µM
Excerpt: Natural products and their derivatives continue to be wellsprings of nascent therapeutic potential. However, many laboratories have limited resources for biological evaluation, leaving their previously isolated or synthesized compounds largely or completely untested. To address this issue, the Canvass library of natural products was assembled (https://tripod.nih.gov/canvass), in collaboration with academic and industry researchers, for quantitative high-throughput screening (qHTS) across a diverse set of cell-based and biochemical assays. […] The library was formatted into 1536-well plates and evaluated in 50 qHTS (in an 11-pnt concentration series) bioassays with broad scope of disease-relevant mechanisms. The resulting data set from 50 different assays was then systematically analyzed to identify overall trends and specific natural products with interesting biological activities. […] The BacTiter-Glo microbial cell viability assay is a homogeneous method for determining the number of viable bacterial cells in culture based on quantitation of the ATP present. […] The homogeneous assay procedure involves adding a single reagent (BacTiter-GloTM Reagent) directly to bacterial cells in medium and measuring luminescence. […]

[3] = qHTS for H2AX Agonists against the NCATS CANVASS Library (AID 1347378); conditions: CHO-K1 H2AX phosphorylation, HTRF TR-FRET, 3 h; series mostly up to 25.6 µM
Outline: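 CHO-K1 cells (1000/well, overnight at 37C) exposed to compounds at several concentrations for 3 hr at 37C, 0.76% DMSO final. Lysates read by TR-FRET (phospho-H2AX S139 Eu-cryptate antibody / H2AX-d2 antibody) after 24 hr at room temperature; 665/615 nm ratio.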

[4] = qHTS for Inflammasome Signaling Inhibitors: IL-1-beta AlphaLISA screen against the NCATS CANVASS Library (AID 1347379); conditions: THP-1 LPS/ATP, IL-1B AlphaLISA secretion, 16 h; series mostly up to 19.2 µM;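 note: human THP-1 cells primed with LPS then triggered with ATP; secreted IL-1B measured as AlphaLISA emission at 615 nm; lower signal means less IL-1B release which is the wanted effect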
Excerpt: Natural products and their derivatives continue to be wellsprings of nascent therapeutic potential. However, many laboratories have limited resources for biological evaluation, leaving their previously isolated or synthesized compounds largely or completely untested. To address this issue, the Canvass library of natural products was assembled (https://tripod.nih.gov/canvass), in collaboration with academic and industry researchers, for quantitative high-throughput screening (qHTS) across a diverse set of cell-based and biochemical assays. […] The library was formatted into 1536-well plates and evaluated in 50 qHTS (in an 11-pnt concentration series) bioassays with broad scope of disease-relevant mechanisms. The resulting data set from 50 different assays was then systematically analyzed to identify overall trends and specific natural products with interesting biological activities. […]
IL-1-beta qHTS protocol: Three microliters containing 3000 THP-1 cells were dispensed into the wells of solid, white, tissue culture treated Greiner 1,536-well plates. […] The AlphaLISA signal was read by a PerkinElmer EnVision plate reader with an ultrasensitive luminescence detector and 1536 Plate HTS AlphaScreen aperture (excitation of 680nm and emission of 615nm).

[5] = Inflammasome Signaling qHTS Counterscreen: IL-1-beta AlphaLISA counterscreen against the NCATS CANVASS Library (AID 1347381); conditions: Purified IL-1beta AlphaLISA signal interference counterscreen; series mostly up to 19.2 µM;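 note: cell-free check with purified IL-1β in medium and no THP-1 cells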
Outline: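 To flag interference with the AlphaLISA read-out, a known amount of purified IL-1-beta (4 pg) replaced cell supernatant. Detection used anti-IL-1-beta acceptor beads, biotinylated antibody and streptavidin donor beads at room temperature.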

[6] = Cytotoxicity qHTS for assessment of Hepg2 cells membrane integrity screened against the NCATS CANVASS Library (AID 1347387); conditions: HepG2 LDH release (CytoTox-ONE) fluorescence, 5 h; series mostly up to 15.4 µM
Outline: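 Fluorescence proportional to lysed-cell number, from LDH leaking out of HepG2 cells exposed 5 hr at 37C to 0.59 nM - 46 uM compound (11-point qHTS), is measured after 10 min with CytoTox-ONE.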

[7] = qHTS for Activators of p53 Stress Response Pathway screened against the NCATS CANVASS Library (AID 1347388); conditions: p53RE-bla HCT-116, beta-lactamase reporter, 16 h; series mostly up to 15.4 µM
Outline: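 p53RE-bla HCT-116 cells (4000/well) were plated 5 h at 37C, exposed to compounds for 16 h at 37C over an 11-point concentration series, then loaded with CCF4 for 2 h at room temperature; 460/530 nm emission ratio read.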

[8] = qHTS assay for small molecule disruptors of mitochondrial membrane potential screened against the NCATS CANVASS Library (AID 1347389); conditions: HepG2 mitochondrial membrane potential, m-MPI red/green ratio, 1.5 h; series mostly up to 15.4 µM; note: nearly all actives have a fitted effect of over 60% in size
Outline: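 Compounds tested in 11-point qHTS series on HepG2 cells for 1 hr; membrane-potential dye added for 30 min at 37C. Lower red-to-green ratio indicates loss of potential.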

[9] = Secretion counterscreen for inhibitors of the SERCaMP assay screened against the NCATS CANVASS Library (AID 1347390); conditions: SH-SY5Y constitutive GLuc secretion, luminescence, 20 h; series mostly up to 25.5 µM;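 note: light from luciferase secreted into medium read as a measure of general secretion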
Outline: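 SH-SY5Y cells with constitutively secreted GLuc reporter, 1000 cells/well, treated 20 h at 37C with compounds at 0.001 - 77 uM final; secreted luciferase read as luminescence after coelenterazine; Brefeldin A as positive control.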

[10] = qHTS for activators of Nrf2/ARE signaling pathway screened against the NCATS CANVASS Library (AID 1347391); conditions: ARE-bla HepG2, beta-lactamase reporter, 16 h; series mostly up to 15.4 µM; note: nearly all actives have a fitted effect of over 60% in size
Outline: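 Cells carrying an ARE-driven beta-lactamase reporter (HepG2 background) are dosed for 16 h, then stained with CCF4. Cell viability in the same wells is measured by CellTiter-Glo luminescence.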

Measured: outcome

C[C@@H]1O[C@@H](OC[C@H]2O[C@@H](Oc3c(-c4ccc(O)c(O)c4)oc4cc(O)cc(O)c4c3=O)[C@H](O)[C@@H](O)[C@@H]2O)[C@H](O)[C@H](O)[C@H]1O
inactive: all assays above

Source: PubChem BioAssay (NCATS)
